tim23-1 inh: tim23-1 yeast growth inhibition | S. cerevisiae tim23-1 growth, BacTiter-Glo luminescence, 24 h | inhibition, % at 20 µM | hit rate 1.3% among 330,000 | AID 463212;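 active = growth inhibition of the mutant yeast at or above 50%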;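 also: temperature-sensitive mutant grown at 25 °C; plate controls were DMSO-treated mutant yeast for no effect and medium wells lacking yeast for full effect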
SKKanGAS inh: SKKanGAS growth inhibition; S. pyogenes SKKanGAS, kanamycin growth, BacTiter-Glo, 6 h; inhibition, % at 7.5 µM; hit rate 1.3% among 300,000; AID 1662;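 active = mean replicate score, as percent of positive control median, at least 50; inconclusive = mean below 50 but one replicate at or above 50; inactive = mean and every replicate below 50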;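 also: strain carries kanamycin resistance gene driven by streptokinase promoter and grows in 40 µg/ml kanamycin; loss of luminescence reflects streptokinase promoter inhibition or plain growth inhibition; 0% = median of DMSO wells and 100% = positive control at its reference dose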
tim10-1 inh: growth inhibitors of tim10-1 mutant yeast; S. cerevisiae tim10-1 ts strain growth, BacTiter-Glo, 24 h; inhibition, % at 20 µM; hit rate 2.2% among 330,000; AID 463190;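 active = inhibition of at least 40%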;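 also: mutant grown at 25 °C; 0% = DMSO wells with yeast and 100% = wells holding no yeast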
TIM10 inh: TIM10 yeast growth inhibition | S. cerevisiae TIM10 strain growth, BacTiter-Glo luminescence, 24 h | inhibition, % at 10 µM | hit rate 1.4% among 330,000;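 active = inhibition of 40% or more at the single tested concentration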;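 also: wild-type TIM10 isogenic control strain grown at permissive 25 °C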
Calb FLC: affects C. albicans growth with fluconazole. hit rate 0.57% among 300,000. C. albicans CaCi-2 (fluconazole-resistant clinical isolate) + fluconazole, Alamar Blue growth, 48 h. growth inhibition, % (test concentration not listed). AID 1979;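 active = growth inhibition above about 58% in most replicates, limit read from the data, passing the limit was not always enough; inconclusive = exactly half the replicates above a set limit; inactive = most replicates below a set limit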;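 also: all wells also contain fluconazole at 8 µg/ml as a sub-toxic cotreatment; 0% = median of DMSO wells and 100% = median of geldanamycin control wells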
PfHsp90 yeast 2: inhibits growth of yeast expressing Plasmodium falciparum Hsp90 | S. cerevisiae expressing PfHsp90, BacTiter-Glo ATP, 48 h; yeast lacking PDR1 and PDR3 efflux regulators | inhibition, % at 9.4 µM | hit rate 0.32% among 310,000;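 active = every replicate shows inhibition above about 80%, whatever the replicate mean, limit read from the data; inconclusive = mean inhibition reaches the set limit but some replicate falls short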;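 also: 0% = DMSO neutral controls and 100% = 20 µM radicicol positive controls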
Numbers without * were called inactive; ? = inconclusive; / = not tested or not shown. Compounds with a hit are over-represented: about 4.7% of the library has one in this group of screens.

SMILES | tim23-1 inh | SKKanGAS inh | tim10-1 inh | TIM10 inh | Calb FLC | PfHsp90 yeast 2
CCOC(=O)C(=NC1CCCCC1)NNc1cccc(C(F)(F)F)c1 | 33 | 43 | -20 | 13 | 57* | 10
O=C(N/N=C/c1ccc([N+](=O)[O-])s1)c1ccccc1 | 7 | 15 | -27 | -3 | 17 | -33
CC(=O)C1=C(c2ccc(Br)cc2)C(=O)c2ccccc2C1=O | / | 66* | / | / | 71 | 102*
CC(C)c1c(C(=O)N/N=C/c2cccc(OCc3ccccc3)c2)nnn1-c1nonc1N | 24 | 81* | 38 | 8 | 0 | -12
COc1cc(C(=O)NS(=O)(=O)c2ccccc2C)ccc1Cc1cn(C)c2ccc(NC(=O)OC3CCCC3)cc12 | 24 | 68* | 31 | 22 | / | /
CNC(=O)c1ccc2c(c1)nnn2C | 3 | -5 | 9 | 1 | 106* | -8
S=c1[nH]nc(C2CCCCC2)n1/N=C/c1ccc(Br)s1 | 29 | 8 | 32 | 31 | 90* | /
Cc1nn(C)c(C)c1S(=O)(=O)NCCc1ccc(Cl)cc1 | -14 | -1 | 3 | -7 | 5 | 18
CC(C)(C)c1ccc(C(=O)O[C@H]2[C@H](Cc3ccccc3)NS(=O)(=O)[C@H]3C[C@@H]4C=C[C@]23O4)cc1 | 17 | / | 9 | -5 | / | 1
O=C(NCc1ccco1)c1ccccc1NS(=O)(=O)c1ccc(Br)s1 | 42 | 7 | 28 | 29 | 108* | /
CCc1ccccc1NC(=S)NNC(=O)c1ccccc1Cl | 12 | 27 | 23 | 16 | 103* | 10
CC(C)COc1ccc(CNC(=S)Nc2ccccc2)cc1Cl | 12 | 5 | 22 | 26 | -20 | 18
Cc1cc(/C=N/n2cnnc2)c(C)n1-c1ccc(OCc2ccc(Cl)cc2Cl)cc1 | 48 | 122* | 31 | 29 | 33 | -1
COc1ccccc1CNS(=O)(=O)c1ccc2c(c1)NC(=O)CO2 | 0 | -8 | 2 | 7 | -2 | 16
CCOC(=O)N=Nc1c(O)n(CC(=O)OC)c2ccccc12 | 1 | -2 | 8 | 3 | -11 | 9
NC(=S)Nc1cccc2cccnc12 | 23 | -3 | 21 | 4 | 25 | 6
Cc1cc(C)cc(NC(=O)CCN2CCCC2)c1 | 10 | 5 | -3 | -10 | -10 | 0
COc1ccc(Nc2nc(NN)nc(Nc3ccc(OC)cc3)n2)cc1 | 45 | 50* | 33 | 39 | 9 | -5
Cc1ccc(CN2CC(C(=O)Nc3nnc(SCc4c(Cl)cccc4Cl)s3)CC2=O)cc1 (stereo unspecified) | 11 | 79* | 35 | 11 | 27 | -39
CCOc1ccccc1C(=O)NC(C(=O)OCC(=O)Nc1nnc(-c2ccccc2)o1)C(C)C (stereo unspecified) | 24 | 60* | 24 | 28 | 5 | -7
O=C(NNC(=O)c1ccccc1OCc1ccc(F)cc1)c1ccccc1O | 44 | 93* | 30 | 14 | -35 | 6
O=C(NC(C(=O)N/N=C/c1cc([N+](=O)[O-])ccc1O)c1n[nH]c(=O)c2ccccc12)c1ccccc1 (stereo unspecified) | 24 | 87* | 13 | -8 | 16 | 3
CC(=O)N1CCc2cc(C(=O)CN3CCC(C)CC3)ccc21 | 8 | 2 | 17 | -7 | 12 | 6
COc1cccc(-c2nc(N3CCCCC3C)c3ccccc3n2)c1O (stereo unspecified) | 14 | 76* | 22 | -1 | 3 | -19
Cc1c(Cl)cccc1-c1ccc(CNCc2ccccn2)o1 | 4 | 83* | -29 | -3 | 15 | -4
SMILES | tim23-1 inh | SKKanGAS inh | tim10-1 inh | TIM10 inh | Calb FLC | PfHsp90 yeast 2
O=C(Nc1ccc2nc3n(c(=O)c2c1)CCCC3)c1ccccc1F | 49 | 1 | 9 | 23 | -2 | 13
O=C(COC(=O)Cc1cn2ccsc2n1)Nc1nc2ccccc2s1 | 21 | 80* | 20 | 6 | -1 | -3
Cc1ccc(N2NC(C)(c3cccs3)NC2=S)cc1 (stereo unspecified) | 34 | 1 | -1 | 11 | 105* | -1
CCSc1nnc2ccc(-c3cccs3)nn12 | 10 | -13 | -10 | 4 | 2 | 14
COCc1ccc(C(=O)N2CCCC(C(=O)c3ccc(SC)cc3)C2)s1 (stereo unspecified) | 29 | 0 | 23 | -5 | 3 | 12
Brc1ccc(Nc2ncnc3[nH]ncc23)cc1 | 38 | 52* | 29 | 30 | 13 | /
O=C(Nc1nnc(SCc2ccc(F)cc2)s1)c1ccc2c(c1)C(=O)N(c1ccccc1Cl)C2=O | -3 | 54* | 6 | 1 | -9 | -1
O=C(COC(=O)c1ccccc1NCCO)Nc1cccc(S(=O)(=O)NC2=NCCCCC2)c1 | 14 | 1 | -4 | -10 | -7 | /
Clc1ccc(-n2nnnc2-c2cnc3ccc(Cl)cc3c2-c2ccccc2)cc1 | 38 | 27 | -24 | 1 | 3 | 6
C[C@H](NC(=O)c1ccco1)C(=O)N1CCN(c2ccc(C(F)(F)F)cn2)CC1 | 19 | / | 8 | 8 | / | 12
CC(C)OC(=O)c1cccc2c1C(=O)c1ccccc1-2 | 50 | -17 | 20 | -9 | 3 | -3
CC1(C(=O)N/N=C/c2ccc([N+](=O)[O-])o2)CC1(Br)Br (stereo unspecified) | 24 | 5 | 24 | 26 | 92* | -8
NS(=O)(=O)c1cccc(NC(=O)CSc2nnc3n2CCCCC3)c1 | -3 | / | -10 | -6 | / | -8
O=C(O)COc1ccccc1C(Nc1ccccn1)c1cc(Cl)c2cccnc2c1O (stereo unspecified) | 9 | -3 | 17 | -3 | -2 | 11
O[C@@H](c1cc(C(F)(F)F)nc2c(C(F)(F)F)cccc12)[C@H]1CCCCN1 | -8 | -2 | 18 | 6 | / | -10
CCCOC(=O)c1ccc(Oc2c(-c3ccc(OC)cc3O)n[nH]c2C)cc1 | 20 | 61* | 24 | 16 | -2 | 2
COc1ccc(CNC(=O)Cn2cc(C)c(=O)[nH]c2=O)cc1 | / | / | / | / | / | 12
O=S(=O)(Nc1nc2ccccc2nc1Nc1cccc(S(=O)(=O)N2CCCCC2)c1)c1ccccc1 | 24 | 64* | 12 | 14 | 6 | -28
CCCN(C(=O)CSc1nc2ccccc2n1CC)C1CCS(=O)(=O)C1 (stereo unspecified) | 10 | -5 | 11 | 5 | 5 | 1
O=C(Nc1cccc(Cl)c1)Nc1nccs1 | -25 | -6 | -17 | 17 | 80* | -19
COc1ccc2[nH]c(=O)c3c(c2c1)OC(C)(C)C=C3 | 1 | -3 | 17 | 2 | 5 | /
CC(NC(=O)N1CCN(c2ccccc2F)CC1)c1ccc(F)c(F)c1 (stereo unspecified) | 12 | 1 | 13 | -9 | 13 | -8
CCOc1ccc(NC(=O)Nc2cc(C(=O)O)ccc2N2CC3CC(C2)c2cccc(=O)n2C3)cc1 (stereo unspecified) | -11 | 3 | 0 | 3 | 1 | -2
